Source: PubChem BioAssay
Records with an inconclusive call do not appear. The source made the active and inactive calls.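 The calls were made as follows, unless noted: active = viability at or below 10% of carrier control in both of two separate runs; inconclusive = viability at or below 10% in only one of the two runs; inactive = the rest.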

Legend:
[1] = Her2 expression decrease, cell viability multiplex – SKBR3 breast tumor cells, AlphaScreen, ATP viability, primary screen (AID 461;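 active = Her2 level under about 52% in both replicate screens, with viability over 70% of control, limit read from the data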;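 as to Her2 level: lower value means less Her2 protein in the cells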;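 as to viability: percent of carrier control wells set as 100% viability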); conditions: SKBR3 Her2 protein level, 18-24 h, measured here: SKBR3 viability, ATP luminescence, at 10 µM
[2] = biological target: Receptor tyrosine-protein kinase erbB-2 (Homo sapiens) (UniProt P04626); test: as above; conditions: 18-24 h, at 10 µM, stronger effect = lower value
[3] = reduced viability of SK-BR-3 breast cancer cells – cell-based, 24 h, human, pilot screen (AID 572); conditions: SK-BR-3 viability, CellTiter-Glo luminescence, at 10 µM, stronger effect = lower value;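 also: compound exposure lasted between 18 and 24 h rather than exactly 24 h; 100% = carrier-treated control wells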
[4] = HUVEC growth inhibition – cell-based, human, primary screen (AID 575;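 active = viability at or below 30% in both replicate assays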;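 also: 100% = median of untreated cell wells with 0.1% DMSO on each plate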); conditions: HUVEC proliferation, CellTiter-Glo luminescence, 72 h; at 10 µM; stronger effect = lower value
[5] = H69AR cell proliferation blockers – human, duplicate replicates, primary screen (AID 580;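 active = viability at or under a set limit in both replicates, limit being median viability minus 3 SD, cut at about 48% in these data, passing the limit was not always enough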;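 also: 100% = mean luminescence of untreated wells and 0% = no signal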); conditions: H69AR lung tumor cells viability, ATP luminescence, 72 h; at 10 µM; stronger effect = lower value
[6] = MRP1 drug-resistance reversers in H69AR cells – cell-based, doxorubicin co-treatment, pilot screen (AID 601;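 active = viability loss from added drug above about 55%, and viability with drug at most 40%, in both replicates, limit read from the data, passing the limit was not always enough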); conditions: CellTiter-Glo, 72 h, at 10 µM; for differential viability (reversal): stronger effect = higher value
[7] = yeast transport mutant growth inhibition pilot in 384-well plates, post-Golgi transport modulator project (AID 636; in the data active = inhibition above about 31%); conditions: absorbance 615 nm, about 18 h, stronger effect = higher value
[8] = growth suppression of yeast trafficking mutant, preliminary HTS, modulators of trafficking downstream of Golgi apparatus project, 1536-format plate, OD 615 nm (AID 637; in the data active = inhibition above about 30%); conditions: yeast transport mutant growth, absorbance 615 nm, 18 h; stronger effect = higher value
[9] = S. cerevisiae growth inhibition in permissive medium (OD615), pilot counter-assay for S. cerevisiae lifespan shortening project, permissive growth control (AID 705;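 active = growth inhibition above 25% in both replicates, a cutoff set 3 SD above the mean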); conditions: OD615, 24 h, at 10 µM, stronger effect = higher value
[10] = S. cerevisiae growth inhibition in restrictive medium, OD615, pilot screen, restrictive growth control, yeast lifespan reduction project (AID 706;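 active = growth inhibition above a set limit, 3 SD over mean compound inhibition, in both replicates, cut at about 43% in these data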;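 also: modified DeaD lifespan yeast strain shifted to restrictive glucose medium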); conditions: OD615, 48 h, at 10 µM, stronger effect = higher value
[11] = doxorubicin toxicity protection in MRP-1 cells – H69AR cells, CellTiter-Glo, duplicate, MRP-1 activator project, pilot screen (AID 807;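 active = viability increase at or above a cutoff of the median across tested compounds plus 3 SD, cut at about 8.5% in these data, passing the limit was not always enough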;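 also: compound pretreatment 18-22 h then 72 h combined with doxorubicin; 0% = doxorubicin alone and 100% = vehicle without doxorubicin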); conditions: H69AR viability with doxorubicin, CellTiter-Glo luminescence; at 10 µM; stronger effect = higher value
[12] = viability of HCT116 without oncogenic beta-catenin – human colon tumor cells, pilot screen (AID 823;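 active = cell viability at or below a set limit in both duplicate runs, the limit being the all-compound median minus 4 SD, cut at about 23% in these data, passing the limit was not always enough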;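 also: 0% = wells killed by 20 µM Hyamine and 100% = untreated DMSO cell wells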); conditions: HCT116 beta-catenin knockout viability, CellTiter-Glo, 60 h; at 10 µM; stronger effect = lower value
[13] = viability of PTEN-null HCT116 cells – cell-based, HCT116 clonal line, CellTiter-Glo, pilot screen (AID 824;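 active = viability at or below 27.92% in each of two runs, the all-compound median minus 4 SD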;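 also: 0% = 20 µM Hyamine control and 100% = vehicle cell control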); conditions: HCT116 PTEN-deleted viability, 60 h, at 10 µM, stronger effect = lower value
[14] = RAM pathway blockade in budding yeast – dse1pr::URA3 reporter, 5-FOA selection, pilot screen (AID 869;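 active = inhibition over a set limit, the all-compound mean plus 3 SD, in both replicate runs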;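 also: 0% = DMSO wells with no growth and 100% = 10 µM 1-NA-PP1 with full growth; RAM network block rescues cells from 5-FOA so hits raise OD615 growth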); conditions: S. cerevisiae dse1pr::URA3 5-FOA growth, OD615, 2 d; at 10 µM; stronger effect = higher value; strain carries analog-sensitive mutant Cbk1 kinase
[15] = RAM signaling pathway blockade in yeast – S. cerevisiae, Pdr1DBD-CYC8 efflux-inhibited sensitized strain, primary screen (AID 1298;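 active = RAM network inhibition above 8.4% in each of two replicates, 3 SD over the compound average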;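 also: 0% = DMSO untreated cells without growth and 100% = 10 µM 1-NA-PP1 full growth; higher means more yeast growth rescued from 5-FOA killing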); conditions: S. cerevisiae cbk1-as DSE1-URA3 strain, 5-FOA growth OD615, 2 d; at 50 µM; stronger effect = higher value
[16] = H69AR cells + 2 uM doxorubicin, measured here: viability with 2 uM doxorubicin, stronger effect = lower value
[17] = H69AR cells, compound alone cytotoxicity

Sequence of Receptor tyrosine-protein kinase erbB-2 (Homo sapiens) (P04626 whole entry, looked up): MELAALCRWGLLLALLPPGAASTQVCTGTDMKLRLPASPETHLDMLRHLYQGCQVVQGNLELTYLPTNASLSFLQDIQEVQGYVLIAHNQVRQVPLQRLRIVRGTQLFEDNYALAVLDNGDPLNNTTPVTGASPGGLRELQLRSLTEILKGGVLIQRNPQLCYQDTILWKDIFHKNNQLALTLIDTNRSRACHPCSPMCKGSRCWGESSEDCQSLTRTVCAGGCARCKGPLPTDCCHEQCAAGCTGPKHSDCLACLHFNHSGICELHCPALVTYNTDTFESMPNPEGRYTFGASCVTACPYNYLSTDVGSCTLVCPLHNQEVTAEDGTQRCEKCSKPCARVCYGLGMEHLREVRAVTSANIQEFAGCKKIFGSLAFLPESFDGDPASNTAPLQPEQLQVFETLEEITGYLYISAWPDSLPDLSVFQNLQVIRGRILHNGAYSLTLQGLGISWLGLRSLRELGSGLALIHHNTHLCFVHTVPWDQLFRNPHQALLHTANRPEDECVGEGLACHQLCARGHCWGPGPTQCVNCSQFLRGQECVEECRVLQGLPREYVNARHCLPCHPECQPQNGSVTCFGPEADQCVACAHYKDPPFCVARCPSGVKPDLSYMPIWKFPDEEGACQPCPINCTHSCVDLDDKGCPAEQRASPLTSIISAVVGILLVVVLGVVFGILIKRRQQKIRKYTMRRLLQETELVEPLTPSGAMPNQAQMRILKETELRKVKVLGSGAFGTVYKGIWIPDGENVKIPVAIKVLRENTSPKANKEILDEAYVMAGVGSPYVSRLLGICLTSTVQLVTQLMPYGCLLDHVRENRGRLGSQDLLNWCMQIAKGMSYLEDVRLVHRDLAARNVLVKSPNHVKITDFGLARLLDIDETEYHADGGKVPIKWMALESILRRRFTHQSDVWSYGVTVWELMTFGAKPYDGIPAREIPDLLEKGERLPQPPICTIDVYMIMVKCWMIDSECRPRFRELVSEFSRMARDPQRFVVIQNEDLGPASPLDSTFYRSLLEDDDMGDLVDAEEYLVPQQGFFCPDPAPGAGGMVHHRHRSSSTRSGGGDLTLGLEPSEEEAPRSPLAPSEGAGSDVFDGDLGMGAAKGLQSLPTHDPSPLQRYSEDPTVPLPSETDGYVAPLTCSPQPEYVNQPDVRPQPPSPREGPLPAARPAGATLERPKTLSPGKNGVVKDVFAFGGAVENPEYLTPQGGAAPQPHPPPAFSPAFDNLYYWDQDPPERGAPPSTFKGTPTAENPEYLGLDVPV

Row | Compound | viability [1] | Her2 level [2] | viability [3] | viability [4] | viability [5] | differential viability (reversal) ([6]; H69AR cells + 2 uM doxorubicin) | viability [6, 16] | viability [6, 17] | inhibition [7] | inhibition [8] | growth inhibition [9] | growth inhibition [10] | viability increase [11] | viability [12] | viability [13] | inhibition [14] | RAM network inhibition [15]
1 | COc1ccc(N(CC(=O)Nc2ccc3c(c2)OCO3)S(=O)(=O)c2c(C)nn(C)c2C)cc1 | 90.5% | 90.5% (inactive) | 90.5% (inactive) | 118% (inactive) | 99% (inactive) | 13.8% (inactive) | 85.1% | 99% | -0.38% (inactive) | 1% (inactive) | -8.51% (inactive) | -11.5% (inactive) | -2.78% (inactive) | 93.3% (inactive) | 90.5% (inactive) | 2.33% (inactive) | 3.88% (inactive)
2 | Cc1ccccc1OCc1nnc2n1CC(C)S2 (stereo not given) | 99% | 95% (inactive) | 99% (inactive) | 88.6% (inactive) | 92.3% (inactive) | 1.37% (inactive) | 90.9% | 92.3% | -4.27% (inactive) | -2% (inactive) | 3.34% (inactive) | 16.6% (inactive) | 0.12% (inactive) | 97.8% (inactive) | 95.3% (inactive) | 0.795% (inactive) | -0.06% (inactive)
3 | COc1ccc(-n2nnnc2SCC(=O)N2CCOCC2)cc1 | 93% | 92% (inactive) | 93% (inactive) | 83.8% (inactive) | 89.2% (inactive) | 0.58% (inactive) | 88.6% | 89.2% | -4.67% (inactive) | -0.5% (inactive) | -2.94% (inactive) | -5.96% (inactive) | -1.07% (inactive) | 96.2% (inactive) | 98.8% (inactive) | 0.85% (inactive) | 3.08% (inactive)
4 | CN(CCCNC(=O)c1cn(C)c2ccc(S(=O)(=O)N(C)C)cc2c1=O)c1ccccc1 | 85.5% | 90% (inactive) | 85.5% (inactive) | 98.3% (inactive) | 87.7% (inactive) | 17.1% (inactive) | 70.6% | 87.7% | 0.38% (inactive) | -1% (inactive) | 1.83% (inactive) | -0.125% (inactive) | -3.8% (inactive) | 94.8% (inactive) | 85% (inactive) | 0.395% (inactive) | 7.85% (inactive)
5 | O=C(Nc1ccc2c(c1)OCCO2)NC1CCCCC1 | 126% | 98.5% (inactive) | 126% (inactive) | 89.5% (inactive) | 85.9% (inactive) | 3.18% (inactive) | 82.7% | 85.9% | -4.27% (inactive) | -1.13% (inactive) | -1.73% (inactive) | 4.4% (inactive) | -0.85% (inactive) | 86.8% (inactive) | 85.5% (inactive) | 1.55% (inactive) | -0.57% (inactive)
6 | CSCCC(N=CC1=C(O)CC(C)(C)CC1=O)C(=O)O (stereo not given) | 100% | 139% (inactive) | 100% (inactive) | 99.4% (inactive) | 87.2% (inactive) | -2.07% (inactive) | 89.3% | 87.2% | -3.21% (inactive) | -6% (inactive) | 1.4% (inactive) | 1.57% (inactive) | 0.34% (inactive) | 93.9% (inactive) | 99.9% (inactive) | 0.65% (inactive) | 4.91% (inactive)
7 | NC(=O)CSc1cn(CCNC(=O)c2cccs2)c2ccccc12 | 99.5% | 92.5% (inactive) | 99.5% (inactive) | 99.4% (inactive) | 93.4% (inactive) | 1.49% (inactive) | 91.9% | 93.4% | -4% (inactive) | -2.83% (inactive) | -14.1% (inactive) | -28% (inactive) | -0.44% (inactive) | 107% (inactive) | 94.8% (inactive) | 1.34% (inactive) | 5.84% (inactive)
8 | Cn1c(=O)cc(NCCc2ccccc2)[nH]c1=O | 97% | 93.5% (inactive) | 97% (inactive) | 50.3% (inactive) | 42.9% (active) | -37.3% (inactive) | 80.2% | 42.9% | -1.82% (inactive) | -8.36% (inactive) | -9.86% (inactive) | 2.05% (inactive) | -5.4% (inactive) | 87.5% (inactive) | 88.3% (inactive) | 0.595% (inactive) | 3.06% (inactive)
9 | Cn1cc(Cl)c(C(=O)NC2CCCC2)n1 | 83.5% | 118% (inactive) | 83.5% (inactive) | 108% (inactive) | 105% (inactive) | 14.1% (inactive) | 91.3% | 105% | -5.07% (inactive) | 5.5% (inactive) | -12.3% (inactive) | -8.69% (inactive) | -0.89% (inactive) | 104% (inactive) | 103% (inactive) | 1.5% (inactive) | 2.86% (inactive)
10 | CCC(C)NC(=O)c1cn(CC)c2ccc(S(=O)(=O)N(C)C)cc2c1=O (stereo not given) | 87% | 84% (inactive) | 87% (inactive) | 85.7% (inactive) | 78.9% (inactive) | -11.6% (inactive) | 90.6% | 78.9% | -4.53% (inactive) | -2.33% (inactive) | 2.96% (inactive) | 14.4% (inactive) | -2.73% (inactive) | 92.4% (inactive) | 93.4% (inactive) | -0.32% (inactive) | 1.7% (inactive)
